According to PubChem BioAssay AID1159580 (chemical genetic matrix, 2015):
Screen size: about 5,500 compounds; about 2,000 (36%) were called active. Inconclusive results (about 18%) are left out. No stated cut-off is given here; in the data, active means normalized growth mostly below about 0.91 (no sharp cut-off); inconclusive means no clear call, values can overlap the other calls; inactive means mostly above about 0.92. The list shows a part of the results.

Test: chemical genetic growth profiling, strain panel (AID 1159580);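 further: tested at 20 µM; growth read once vehicle control cultures reached saturation at 30 °C; 1 = growth at the plate median or of vehicle wells; lower values mean less growth of the strain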
Settings: growth OD

Measured: normalized growth

COc1cc(OC)c2c(=O)c(-c3ccccc3)c(C)oc2c1OC
inactive: S. cerevisiae deletion strains, locus YJR043C, strain POL32, active compounds read low 1.01 | S. cerevisiae deletion strains, locus YJR075W, strain HOC1, active compounds read low 1.02 | S. cerevisiae deletion strains, locus YKL009W, strain mrt4, active compounds read low 1 | S. cerevisiae deletion strains, locus YKL068W, active compounds read low 1 | S. cerevisiae deletion strains, locus YKL085W, strain MDH1 (second series), active compounds read low 0.996 | S. cerevisiae deletion strains, locus YKL085W, strain MDH1, active compounds read low 0.996 | S. cerevisiae deletion strains, locus YKL160W, strain elf1, active compounds read low 1 | S. cerevisiae deletion strains, locus YKL190W, strain CNB1, active compounds read low 1.01 | S. cerevisiae deletion strains, locus YKR001C, strain vps1, active compounds read low 0.993 | S. cerevisiae deletion strains, locus YKR026C, strain gcn3, active compounds read low 0.966 | S. cerevisiae deletion strains, locus YKR091W, strain srl3, active compounds read low 0.962 | S. cerevisiae deletion strains, locus YLL001W, strain dnm1, active compounds read low 1.01 | S. cerevisiae deletion strains, locus YLL026W, active compounds read low 0.984 | S. cerevisiae deletion strains, locus YLL041C, strain sdh2, active compounds read low 1 | S. cerevisiae deletion strains, locus YLR027C, strain aat2, active compounds read low 0.982 | S. cerevisiae deletion strains, locus YLR039C, strain RIC1, active compounds read low 0.984 | S. cerevisiae deletion strains, locus YLR058C, strain SHM2, active compounds read low 1.01 | S. cerevisiae deletion strains, locus YLR102C, strain apc9, active compounds read low 0.999 | S. cerevisiae deletion strains, locus YLR221C, strain rsa3, active compounds read low 0.957 | S. cerevisiae deletion strains, locus YLR258W, strain gsy2, active compounds read low 0.987 | S. cerevisiae deletion strains, locus YLR262C, strain YPT6 (second series), active compounds read low 0.951 | S. cerevisiae deletion strains, locus YLR262C, strain YPT6, active compounds read low 0.989 | S. cerevisiae deletion strains, locus YLR268W, strain sec22, active compounds read low 0.972 | S. cerevisiae deletion strains, locus YLR320W, strain mms22, active compounds read low 0.984 | S. cerevisiae deletion strains, locus YLR330W, strain CHS5, active compounds read low 1.01 | S. cerevisiae deletion strains, locus YLR342W, strain FKS1 (second series), active compounds read low 1.01 | S. cerevisiae deletion strains, locus YLR342W, strain FKS1, active compounds read low 0.956 | S. cerevisiae deletion strains, locus YLR357W, strain rsc2, active compounds read low 0.986 | S. cerevisiae deletion strains, locus YLR370C, strain arc18, active compounds read low 0.977 | S. cerevisiae deletion strains, locus YLR371W, strain rom2, active compounds read low 1 | S. cerevisiae deletion strains, locus YLR384C, strain iki3, active compounds read low 0.98 | S. cerevisiae deletion strains, locus YLR418C, strain cdc73, active compounds read low 1.03 | S. cerevisiae deletion strains, locus YML016C, strain PPZ1, active compounds read low 1.01 | S. cerevisiae deletion strains, locus YML032C, strain rad52, active compounds read low 0.997 | S. cerevisiae deletion strains, locus YML120C, strain ndi1, active compounds read low 0.973 | S. cerevisiae deletion strains, locus YML124C, strain tub3, active compounds read low 0.989 | S. cerevisiae deletion strains, locus YMR058W, strain fet3, active compounds read low 0.988 | S. cerevisiae deletion strains, locus YMR078C, strain ctf18, active compounds read low 0.99 | S. cerevisiae deletion strains, locus YMR125W, strain sto1, active compounds read low 0.981 | S. cerevisiae deletion strains, locus YMR129W, active compounds read low 0.972 | S. cerevisiae deletion strains, locus YMR205C, strain PFK2, active compounds read low 0.95 | S. cerevisiae deletion strains, locus YMR223W, strain ubp8, active compounds read low 0.996 | S. cerevisiae deletion strains, locus YMR231W, strain pep5, active compounds read low 0.992 | S. cerevisiae deletion strains, locus YMR263W, strain SAP30, active compounds read low 1.02 | S. cerevisiae deletion strains, locus YMR307W, strain GAS1, active compounds read low 1.02 | S. cerevisiae deletion strains, locus YNL067W, strain RPL9B, active compounds read low 1.02 | S. cerevisiae deletion strains, locus YNL071W, strain lat1, active compounds read low 0.984 | S. cerevisiae deletion strains, locus YNL128W, strain TEP1, active compounds read low 1.04 | S. cerevisiae deletion strains, locus YNL153C, strain GIM3, active compounds read low 1.01 | S. cerevisiae deletion strains, locus YNL209W, strain ssb2, active compounds read low 0.982 | S. cerevisiae deletion strains, locus YNL233W, strain BNI4, active compounds read low 1 | S. cerevisiae deletion strains, locus YNL248C, strain rpa49, active compounds read low 1.01 | S. cerevisiae deletion strains, locus YNL250W, strain rad50, active compounds read low 0.994 | S. cerevisiae deletion strains, locus YNL271C, strain bni1, active compounds read low 1 | S. cerevisiae deletion strains, locus YNL298W, strain CLA4, active compounds read low 1.01 | S. cerevisiae deletion strains, locus YNL307C, strain MCK1, active compounds read low 0.978 | S. cerevisiae deletion strains, locus YNL322C, strain KRE1 (second series), active compounds read low 0.979 | S. cerevisiae deletion strains, locus YNL322C, strain KRE1, active compounds read low 1.01 | S. cerevisiae deletion strains, locus YNR049C, strain mso1, active compounds read low 0.976 | S. cerevisiae deletion strains, locus YNR052C, strain pop2, active compounds read low 1.01 | S. cerevisiae deletion strains, locus YOL006C, strain TOP1, active compounds read low 1.02 | S. cerevisiae deletion strains, locus YOL012C, strain htz1 0.978 | S. cerevisiae deletion strains, locus YOL147C, strain pex11, active compounds read low 0.992 | S. cerevisiae deletion strains, locus YOR001W, strain rrp6, active compounds read low 1.01 | S. cerevisiae deletion strains, locus YOR061W, strain CKA2, active compounds read low 1.01 | S. cerevisiae deletion strains, locus YOR069W, strain VPS5, active compounds read low 1 | S. cerevisiae deletion strains, locus YOR070C, strain gyp1, active compounds read low 0.987 | S. cerevisiae deletion strains, locus YOR080W, strain dia2, active compounds read low 0.989 | S. cerevisiae deletion strains, locus YOR083W, strain WHI5, active compounds read low 1.01 | S. cerevisiae deletion strains, locus YOR106W, strain vam3, active compounds read low 0.994 | S. cerevisiae deletion strains, locus YOR136W, strain idh2, active compounds read low 0.993 | S. cerevisiae deletion strains, locus YOR144C, strain elg1, active compounds read low 0.999 | S. cerevisiae deletion strains, locus YOR184W, strain ser1, active compounds read low 0.999 | S. cerevisiae deletion strains, locus YOR265W, strain rbl2, active compounds read low 0.987 | S. cerevisiae deletion strains, locus YOR270C, strain vph1, active compounds read low 0.989 | S. cerevisiae deletion strains, locus YOR290C, strain snf2, active compounds read low 0.933 | S. cerevisiae deletion strains, locus YOR316C, strain cot1, active compounds read low 1 | S. cerevisiae deletion strains, locus YPL051W, strain arl3, active compounds read low 1 | S. cerevisiae deletion strains, locus YPL055C, strain LGE1, active compounds read low 1.04 | S. cerevisiae deletion strains, locus YPL078C, strain atp4, active compounds read low 0.995 | S. cerevisiae deletion strains, locus YPL106C, strain sse1, active compounds read low 0.942 | S. cerevisiae deletion strains, locus YPL240C, strain hsp82, active compounds read low 0.983 | S. cerevisiae deletion strains, locus YPL241C, strain CIN2, active compounds read low 1.01 | S. cerevisiae deletion strains, locus YPR119W, strain clb2, active compounds read low 0.99 | S. cerevisiae deletion strains, locus YPR141C, strain kar3, active compounds read low 1 | S. cerevisiae deletion strains, locus YPR163C, strain tif3, active compounds read low 0.992 | S. cerevisiae deletion strains, locus YPR167C, strain met16, active compounds read low 1 | S. cerevisiae deletion strains, strain wtn01, active compounds read low 0.997 | S. cerevisiae strains, strain wild type, active compounds read low 1.02
